Bioassay records deposited in PubChem BioAssay by several laboratories.
sEH inhibitor – soluble epoxide hydrolase (human) inhibition | P34913 | recombinant human sEH enzymatic activity assay | inhibition, % at 2 µM | actives 0.34% (n = 91,000); in the data active = inhibition above about 80%
Target sequence (P34913 whole entry, looked up): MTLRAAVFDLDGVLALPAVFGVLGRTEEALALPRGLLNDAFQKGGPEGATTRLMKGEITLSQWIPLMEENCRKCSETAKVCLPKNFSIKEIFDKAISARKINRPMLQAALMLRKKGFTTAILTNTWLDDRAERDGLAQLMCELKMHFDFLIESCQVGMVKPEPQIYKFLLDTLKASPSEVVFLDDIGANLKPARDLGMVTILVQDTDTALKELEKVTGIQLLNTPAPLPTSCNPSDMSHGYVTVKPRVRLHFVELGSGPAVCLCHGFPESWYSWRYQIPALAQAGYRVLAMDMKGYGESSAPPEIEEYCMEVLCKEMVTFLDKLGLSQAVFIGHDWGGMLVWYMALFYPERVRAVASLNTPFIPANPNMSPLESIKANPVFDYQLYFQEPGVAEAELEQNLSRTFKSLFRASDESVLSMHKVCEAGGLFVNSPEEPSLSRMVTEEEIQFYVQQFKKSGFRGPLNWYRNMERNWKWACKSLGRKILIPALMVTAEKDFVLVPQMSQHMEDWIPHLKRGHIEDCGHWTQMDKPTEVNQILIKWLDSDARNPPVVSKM
sEH activator – activators of human soluble epoxide hydrolase; P34913; purified human sEH enzymatic activity, activator screen; AID 717; actives 0.04% (n = 91,000); activation, % at 2 µM; in the data active = activation above about 37%
CYP2C9 act – activators of human CYP2C9; P11712; recombinant CYP2C9, luciferin-H conversion, luminescence; hits give high values; factor 1 = untreated enzyme, 0 = blocked; activation factor at 5 µM; actives 1.4% (n = 96,000); AID 1024;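 active = activation factor of 2 or more for CYP2C9 at a 5 µM dose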;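 also: 0 = sulfaphenazole-blocked wells and 1 = vehicle-only wells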
CYP2C19 act – increases human CYP2C19 enzyme activity; recombinant CYP2C19, luciferin-H EGE luminescence; hits give high values; 0 = fully inhibited enzyme, 1 = untreated enzyme; activation factor at 5 µM; 96,000 tested, under 10 active; AID 1025;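 active = activation factor of at least 2 at 5 µM in the primary screen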;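 also: 0 = wells with 2.5 mM tranylcypromine and 1 = vehicle-only wells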
CYP2C9 inh – inhibitors of human CYP2C9. CYP2C9 Supersomes, luciferin-H conversion, luminescence. AID 777. actives 20% (n = 96,000). P11712. inhibition, % at 5 µM;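 active = blocking of liver enzyme CYP2C9 beyond about 50% at 5 µM, limit read from the data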
CYP2C19 inh – inhibitors of human CYP2C19; CYP2C19 Supersomes, luciferin-H EGE luminescence, 30 min; inhibition, % at 5 µM; actives 21% (n = 96,000);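 active = CYP2C19 inhibition above a set limit at 5 µM in the primary screen, cut at about 50% in these data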;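 also: plate controls were negative control wells for no effect and 2.5 mM tranylcypromine positive control for full effect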
* hit, by the source's call; · = no result shown. In the library only some 27% were active in any assay of this set; here they are far more common.

SMILES	sEH inhibitor	sEH activator	CYP2C9 act	CYP2C19 act	CYP2C9 inh	CYP2C19 inh
COc1ccc(NC(=O)CN(c2ccc(C)cc2)S(=O)(=O)c2c(C)nn(C)c2C)cc1OC	·	·	0.9	1	9	-3
CSc1ccccc1NC(=O)CCn1c(=O)sc2ccccc21	2	1	1	0.5	4	52*
Cc1noc(C)c1S(=O)(=O)N1CCN(C(c2ccccc2)c2ccc(Cl)cc2)CC1 (stereo not drawn)	-16	18	0.2	0.2	77*	75*
CN(C)S(=O)(=O)N1CCN(CC(O)COc2ccc3cc(Br)ccc3c2)CC1 (stereo not drawn)	2	-3	0.4	0.5	58*	48
CCc1ccccc1NC(=O)CN1C(=O)C2CCCN2c2ncc(Cl)cc21 (stereo not drawn)	-6	8	0.5	0.4	54*	55*
COc1ccc(S(=O)(=O)Nc2ccccc2C(=O)OC2CCCN(C)C2)cc1OC (stereo not drawn)	·	·	1.6	0.3	-60	66*
COc1ccc(NC(=O)c2c(C(F)(F)F)nn(C)c2SCc2ccccc2Cl)cc1	·	·	0.1	0.8	87*	24
CCn1c(CSc2nc3ccccc3s2)nnc1SCC(=O)OC(C)(C)C	0	0	1.1	0.8	-9	18
Cn1c(N2CCOCC2)nc(-c2ccccc2)c1-c1ccccc1	-10	10	2*	0.9	-98	6
CCc1nc(Nc2ccc3c(c2)OCCO3)c2oc3ccccc3c2n1	-16	18	0.8	0.6	21	40
O=C(C1CCCN(c2nnc(-n3cccc3)s2)C1)N1CCN(c2ccccc2)CC1 (stereo not drawn)	14	-14	0.5	0.3	49	68*
CCOC(=O)c1c(C2COc3ccccc3O2)csc1N (stereo not drawn)	1	0	0.2	0.1	80*	91*
CCc1c(O)nc(SCC(=O)Nc2ccc(C)cc2)n(C2CCCCC2)c1=O	·	·	0.9	1	8	1
O=C(O)C(Oc1ccc2c3c(c(=O)oc2c1)CCC3)c1ccccc1 (stereo not drawn)	-12	12	1.1	1.2	-11	-16
CC(=O)c1cn(CC(=O)Nc2ccc(C)cc2C)c2ccccc12	4	1	·	·	·	·
Cc1cc(O)c(C(C)C)cc1NS(=O)(=O)c1ccccc1	0	-6	0.6	0.1	42	86*
C=C(C)CC1N(c2cccc(OC)c2)C(=O)[C@@H]2C(C(=O)O)[C@H]3C=C[C@@]12O3 (stereo partly drawn)	-6	4	1.2	1	-19	0
COc1cccc2sc(NC(=O)c3ccc(S(=O)(=O)N4CCOCC4)cc3)nc12	6	-10	0.1	0.4	86*	64*
CCC(OC(=O)CC1Sc2ccccc2NC1=O)C(=O)NCC1CCCO1 (stereo not drawn)	0	1	0.6	0.7	39	30
CCOc1ccc(Br)cc1S(=O)(=O)Nc1ccccc1N1CCOCC1	14	-14	0.4	0.2	55*	78*
Cc1cc(NC(=O)CSc2ccc3nnc(-c4cccs4)n3n2)no1	1	-2	0.2	0.9	75*	14
CCOCCCNS(=O)(=O)c1cc(Br)cc2c1N(C(=O)C1CC1)CC2	·	·	2.3*	0.8	-131	18
Cc1cc(C)cc(OCC(=O)N(Cc2cccs2)C2CCS(=O)(=O)C2)c1 (stereo not drawn)	-3	3	0.5	0.2	54*	82*
CCN(CC)CCOCCOc1cc(C)c(Cl)c(C)c1	0	-3	1	1	-5	3
CCN(CC)S(=O)(=O)c1ccc(C(=O)OCCNC(=O)c2cccnc2)cc1	2	2	0.3	1	72*	3
SMILES	sEH inhibitor	sEH activator	CYP2C9 act	CYP2C19 act	CYP2C9 inh	CYP2C19 inh
O=C(C1CCCCN1S(=O)(=O)c1ccccc1)N1CCN(Cc2ccccc2)CC1 (stereo not drawn)	-3	2	1.1	0.4	-11	62*
O=[N+]([O-])c1cc(Cl)cc(C2=NCCN2)c1	21	-20	1	0.9	4	10
COc1ccc(-c2noc(CCC(=O)N3CCN(c4cccc(C(F)(F)F)c4)CC3)n2)cc1	14	-12	0.2	0.3	83*	70*
CCCCOc1ccc(C2C(=O)N(C3CCCCC3)CC(=O)N2CC2CCCO2)cc1 (stereo not drawn)	-6	7	0.7	0.8	28	20
COc1ccc(NC(=O)CN2CCCC(C)C2)c([N+](=O)[O-])c1 (stereo not drawn)	0	2	1	0.8	4	18
O=C(Nc1ccn(Cc2c(F)c(F)cc(F)c2F)n1)c1ccc(COc2ccccc2Cl)cc1	-1	1	0.3	0.7	66*	32
CCc1ccc(NC(=O)C(=O)NCCN2CCN(C(=O)c3ccco3)CC2)cc1	16	-15	·	·	·	·
Oc1ccccc1N1CCN(c2ncccn2)CC1	-16	15	0.1	0.2	86*	84*
CCCCn1c(N)c(N(CC(C)C)C(=O)CN(C)Cc2cccc(OC)c2)c(=O)[nH]c1=O	-3	5	0.9	0.4	14	56*
COc1ccc2nc(NC(=O)CSc3nccc(C)n3)sc2c1	-4	8	0.9	0.7	14	30
Cn1c(=O)cc(SCC(=O)Nc2ccccn2)c2ccccc21	·	·	2.5*	1.3	-154	-25
COc1ccc(NC(=O)CC2SC(=Nc3ccccc3)NC2=O)cc1 (stereo not drawn)	10	-10	1	1.1	-2	-10
O=C(NCc1ccco1)c1cccc(S(=O)(=O)N2CCCCC2)c1	1	-1	·	·	·	·
Cc1cccc(OCCOc2ccc(/C=N/NC(=O)Cc3nnc(N)s3)cc2)c1	3	-6	1	1	0	-4
Brc1ccc2ncnc(Nc3cccc4ccccc34)c2c1	-8	6	0.4	0.2	59*	80*
CCCCNC(=O)CCNS(=O)(=O)c1ccc(Br)cc1	9	-11	2.7*	0.8	-166	19
NS(=O)(=O)c1ccc(NC(=O)CCc2ccccc2)cc1	-6	9	0.7	1	31	1
OCCSc1c(F)c(SCCO)c(SCCO)c(F)c1SCCO	-1	1	0.3	0.6	70*	40
O=C(NC(=Nc1ccccc1)N1CCOCC1)Nc1ccccc1	4	-4	0.4	0.5	56*	55*
COc1ccc(CNc2nc3c(c(=O)n(Cc4ccc(Br)cc4)c(=O)n3C)n2C)cc1	-13	13	0.4	0.5	63*	48
CCOCCCn1c(SCC(=O)Nc2ccc(C(N)=O)cc2)nc2ccccc2c1=O	-13	10	0.8	0.4	18	56*
OC(COc1ccc2ccccc2c1Cl)CN1CCOCC1 (stereo not drawn)	-11	8	1.2	0.5	-17	54*
Cn1c(=O)cc(SCC(=O)NCc2cccnc2)c2ccccc21	5	-2	·	·	·	·
CCC(Sc1nc(C)cc(=O)[nH]1)C(=O)Nc1nc(-c2ccccc2)cs1 (stereo not drawn)	-1	3	0.1	0.3	88*	71*
COc1cc(C2Nc3ccc4ncccc4c3C3=C2C(=O)CCC3)ccc1O (stereo not drawn)	·	·	0.3	0.1	66*	91*
O=C(NCc1cccs1)c1cccc(S(=O)(=O)N2CCCCC2)c1	·	·	0.3	0.3	67*	75*
O=C(NCc1cccs1)C1CC(=O)N(C2CCCC2)C1 (stereo not drawn)	-1	1	1	0.8	-2	16
Cc1cc(C)n(-c2nc3c(c(=O)[nH]c(=O)n3C)n2CC(C)C)n1	7	-8	1.3	1	-34	3
CCCCSc1cc(C)nc2ncnn12	3	0	0.9	0.9	9	9
O=C(CCNc1n[nH]c(=O)[nH]c1=O)N1CCOCC1	·	·	1.1	1.1	-14	-13
